# According to PubChem BioAssay (NCATS):
# Records with an inconclusive call do not appear. A call without a number means that no potency is given here. Active and inactive are the calls of the source. Unless noted, calls come from the whole dose curve; as a rule, active = well fitted curve in the direction sought with a large enough effect; inconclusive = small, poorly fitted or top-dose-only effect, or another doubt; inactive = no such curve, though single readings can be large; an effect the other way counts as inactive or inconclusive.
# Legend:
# [1] = biological target: Calcium and integrin-binding protein 1 (Homo sapiens) (UniProt Q99828); assay: Primary qHTS for Identification of Calcium Integrin Binding Protein 1 (CIB1) Competitor (AID 1508620);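 note: GST tagged CIB1 binding a fluorescein labelled alphaIIb integrin peptide tracer; top concentration of the series differs between compounds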
# Sequence of Calcium and integrin-binding protein 1 (Homo sapiens) (Q99828 whole entry, looked up): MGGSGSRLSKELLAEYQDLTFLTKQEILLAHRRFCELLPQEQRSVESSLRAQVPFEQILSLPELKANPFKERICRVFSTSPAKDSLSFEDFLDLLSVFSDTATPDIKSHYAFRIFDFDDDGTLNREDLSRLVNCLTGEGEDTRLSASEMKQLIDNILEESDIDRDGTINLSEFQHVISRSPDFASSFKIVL
# Outline: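 Fluorescence polarization competition: CIB1-GST (1 uM final) preincubated with compound 15 min at room temperature, then FITC-labeled alphaIIb peptide (100 nM final) added for another 15 min. Polarization read at Ex 480/Em 540.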
# [2] = biological target: Rap guanine nucleotide exchange factor 3 (Homo sapiens) (UniProt O95398); assay: Confirmatory qHTS for antagonist of cAMP-regulated guanine nucleotide exchange factor 3 (EPAC1) (AID 1645880); note: nearly all actives have a fitted effect of over 55% in size
# Sequence of Rap guanine nucleotide exchange factor 3 (Homo sapiens) (O95398 whole entry, looked up): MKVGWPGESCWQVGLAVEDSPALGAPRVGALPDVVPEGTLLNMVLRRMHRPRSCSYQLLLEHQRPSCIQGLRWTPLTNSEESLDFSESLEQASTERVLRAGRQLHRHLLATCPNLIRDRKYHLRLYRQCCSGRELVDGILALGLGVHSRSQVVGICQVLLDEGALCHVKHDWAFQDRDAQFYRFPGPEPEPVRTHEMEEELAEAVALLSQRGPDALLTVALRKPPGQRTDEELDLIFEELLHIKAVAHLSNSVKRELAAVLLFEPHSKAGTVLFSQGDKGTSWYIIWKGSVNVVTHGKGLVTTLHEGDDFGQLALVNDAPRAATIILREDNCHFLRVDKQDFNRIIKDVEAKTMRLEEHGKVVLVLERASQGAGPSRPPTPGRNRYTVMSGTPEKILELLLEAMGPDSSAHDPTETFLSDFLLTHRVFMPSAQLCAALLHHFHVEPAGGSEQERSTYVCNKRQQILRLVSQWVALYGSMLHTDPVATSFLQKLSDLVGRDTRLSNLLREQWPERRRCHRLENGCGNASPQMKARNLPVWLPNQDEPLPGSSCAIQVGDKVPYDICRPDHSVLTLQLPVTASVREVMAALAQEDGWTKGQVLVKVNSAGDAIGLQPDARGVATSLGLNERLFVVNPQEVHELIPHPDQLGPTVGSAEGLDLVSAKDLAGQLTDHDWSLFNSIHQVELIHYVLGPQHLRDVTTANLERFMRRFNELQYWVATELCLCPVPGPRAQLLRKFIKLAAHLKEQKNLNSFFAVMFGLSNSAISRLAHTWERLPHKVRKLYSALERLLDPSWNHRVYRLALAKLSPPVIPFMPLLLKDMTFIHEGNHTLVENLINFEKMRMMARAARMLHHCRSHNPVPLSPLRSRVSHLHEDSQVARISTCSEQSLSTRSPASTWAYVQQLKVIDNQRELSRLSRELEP
# Outline: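 Nucleotide exchange uses 100 nM EPAC1, 250 nM RAP1B-BODIPY-GDP and 50 uM GDP, with compounds in a concentration-titration series. After 5 min at room temperature, fluorescence (480 nm ex/540 nm em) is read every 5 min for 30 min. Data are normalized to control ATA and DMSO.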
# [3] = biological target: Rap guanine nucleotide exchange factor 3 (Homo sapiens) (UniProt O95398); assay: Confirmatory qHTS for agonist of cAMP-regulated guanine nucleotide exchange factor 3 (EPAC1) (AID 1645881);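 note: EPAC1 catalysed release of BODIPY-GDP from Rap1B seen as fluorescence loss; nearly all actives have a fitted effect of over 75% in size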
# [4] = biological target: Rap guanine nucleotide exchange factor 4 (Homo sapiens) (UniProt Q8WZA2); assay: Confirmatory qHTS for agonist of cAMP-regulated guanine nucleotide exchange factor 4 (EPAC2) (AID 1645884);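 note: nucleotide exchange releases bodipy-GDP from Rap1 and this lowers its fluorescence; nearly all actives have a fitted effect of over 65% in size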
# Sequence of Rap guanine nucleotide exchange factor 4 (Homo sapiens) (Q8WZA2 whole entry, looked up): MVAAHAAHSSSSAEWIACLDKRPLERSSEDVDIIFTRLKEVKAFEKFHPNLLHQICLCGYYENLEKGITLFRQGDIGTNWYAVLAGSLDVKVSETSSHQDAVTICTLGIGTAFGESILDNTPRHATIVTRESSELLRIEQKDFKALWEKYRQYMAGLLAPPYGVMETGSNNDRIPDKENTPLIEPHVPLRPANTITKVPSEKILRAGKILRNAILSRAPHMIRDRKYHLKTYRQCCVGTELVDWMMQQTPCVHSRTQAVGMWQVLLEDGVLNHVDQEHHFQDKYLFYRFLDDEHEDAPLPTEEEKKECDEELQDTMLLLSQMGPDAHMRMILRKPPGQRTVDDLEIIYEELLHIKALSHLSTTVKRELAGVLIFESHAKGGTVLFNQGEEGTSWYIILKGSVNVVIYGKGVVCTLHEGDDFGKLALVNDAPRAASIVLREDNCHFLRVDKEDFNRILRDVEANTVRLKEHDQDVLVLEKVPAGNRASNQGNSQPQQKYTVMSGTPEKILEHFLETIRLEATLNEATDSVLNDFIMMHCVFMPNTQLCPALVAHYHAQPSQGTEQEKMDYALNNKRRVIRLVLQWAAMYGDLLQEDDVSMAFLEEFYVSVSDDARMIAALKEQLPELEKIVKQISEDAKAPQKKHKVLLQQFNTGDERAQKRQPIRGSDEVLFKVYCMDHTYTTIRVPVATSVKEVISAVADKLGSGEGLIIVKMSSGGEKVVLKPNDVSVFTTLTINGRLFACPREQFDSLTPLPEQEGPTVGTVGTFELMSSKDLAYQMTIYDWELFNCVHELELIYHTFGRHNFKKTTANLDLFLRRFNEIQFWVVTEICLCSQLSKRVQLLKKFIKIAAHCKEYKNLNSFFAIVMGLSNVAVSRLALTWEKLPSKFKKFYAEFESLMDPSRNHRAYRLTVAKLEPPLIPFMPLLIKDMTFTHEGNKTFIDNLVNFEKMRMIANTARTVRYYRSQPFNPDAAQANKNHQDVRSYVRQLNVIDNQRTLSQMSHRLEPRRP
# [5] = biological target: Rap guanine nucleotide exchange factor 3 (Homo sapiens) (UniProt O95398); assay: Counterscreen qHTS for antagonist of cAMP-regulated guanine nucleotide exchange factor 3 (EPAC1) (AID 1645888);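 note: fluorescence loss as bound BODIPY-GDP is released from Rap1B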
# Outline: (§1)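 Measured: fluorescence of BODIPY-GDP bound to Rap1B, which falls as exchange proceeds. Conditions include 50 uM competing GDP, 5 and 30 min reads, and a later cAMP challenge for antagonist detection.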
# [6] = biological target: Rap guanine nucleotide exchange factor 3 (Homo sapiens) (UniProt O95398); assay: Counterscreen qHTS for agonist of cAMP-regulated guanine nucleotide exchange factor 3 (EPAC1) (AID 1645889); note: nearly all actives have a fitted effect of over 40% in size
# Outline: as §1
# [7] = qHTS for Inhibitors of Ubiquitin-specific Protease USP2a Using CHOP2 as the Reporter: K633 Counterscreen (AID 652168)
# Outline: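 Cell-free interference counterscreen without USP2a: compounds pinned into enzyme-free buffer (20 mM Tris pH 8, 2 mM beta-mercaptoethanol, 0.05% Chaps), then DiUb K48-4IQF substrate added (100 nM stock); fluorescence read kinetically, Ex 525/Em 598.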
# [8] = qHTS for Inhibitors of Ubiquitin-specific Protease USP2a Using CHOP2 as the Reporter: Cytotox Assay (AID 652170); note: potency is the fitted concentration of half-maximal effect; nearly all actives have a fitted effect of over 70% in size
# Outline: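 HCT116 human colon cancer cells, 600 per well in DMEM with 10% FBS, exposed to compounds for 72 hr at 37 deg C. ATP measured by CellTiter-Glo luminescence, normalized to DMSO cells and no-cell background.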
# [9] = Primary qHTS for inhibitors of nuclear receptor binding SET domain protein 2 (NSD2) in an isogenic RCH-ACV NSD2 p.E1099K mutant (9B) (AID 1645876); note: potency is the fitted concentration of half-maximal effect; nearly all actives have a fitted effect of over 70% in size
# [10] = Primary qHTS for inhibitors of nuclear receptor binding SET domain protein 2 (NSD2) in an RCH-ACV wild type WT cells (2C) (AID 1645877); note: potency is the fitted concentration of half-maximal effect; nearly all actives have a fitted effect of over 70% in size
# [11] = qHTS drug screen for cell cycle checkpoint inhibitors in PARPi-resistant BRCA-mutant ovarian cancer cell lines. (AID 1963452; calls by dose curve); settings: PEO1/OlaR viability, CellTiter-Glo luminescence, 96 h, stronger effect = lower value
# Outline: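 PEO1, PEO4 and PEO1/OlaR ovarian cancer cells, 600 per well, exposed 96 h at 37C to a dilution series. Viability read by CellTiter-Glo luminescence, normalized to DMSO and empty wells; activity summarized as Z-AUC.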
# [12] = biological target: Glutathione peroxidase 1 (Homo sapiens) (UniProt P07203); assay: Primary qHTS Assay for Inhibitors of Recombinant Selenoprotein Glutathione Peroxidase 1 (GPX1) (AID 1845191); note: nearly all actives have a fitted effect of over 65% in size
# Sequence of Glutathione peroxidase 1 (Homo sapiens) (P07203 whole entry, looked up): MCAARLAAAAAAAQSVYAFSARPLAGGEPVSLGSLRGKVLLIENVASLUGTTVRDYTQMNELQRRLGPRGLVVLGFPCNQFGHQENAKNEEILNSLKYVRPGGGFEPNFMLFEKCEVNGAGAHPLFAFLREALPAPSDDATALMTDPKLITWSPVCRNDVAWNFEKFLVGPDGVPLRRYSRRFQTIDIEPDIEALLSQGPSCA
# Outline: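 Recombinant GPX1 (10 nM final) was preincubated with compound for 30 min at room temperature, then reacted with 1 mM GSH, 0.5 mM CHP, 0.5 mM NADPH and 100 nM glutathione reductase; NADPH fluorescence (340/450 nm) was read at 0 and 15 min.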
# [13] = biological target: Rap guanine nucleotide exchange factor 4 (Homo sapiens) (UniProt Q8WZA2); assay: Confirmatory qHTS for antagonist of cAMP-regulated guanine nucleotide exchange factor 4 (EPAC2) (AID 1645885); note: nearly all actives have a fitted effect of over 25% in size
# [14] = biological target: Catechol O-methyltransferase (Homo sapiens) (UniProt P21964); assay: Confirmatory Screen for Target Class Profiling of Small Molecule Inhibitors of Methyltransferases (AID 1745852; calls by dose curve; note: potency is the fitted concentration of half-maximal effect); settings: MTase-Glo luminescence, SAH detection, recombinant enzyme; measured here: COMT max response; stronger effect = lower value
# Sequence of Catechol O-methyltransferase (Homo sapiens) (P21964 whole entry, looked up): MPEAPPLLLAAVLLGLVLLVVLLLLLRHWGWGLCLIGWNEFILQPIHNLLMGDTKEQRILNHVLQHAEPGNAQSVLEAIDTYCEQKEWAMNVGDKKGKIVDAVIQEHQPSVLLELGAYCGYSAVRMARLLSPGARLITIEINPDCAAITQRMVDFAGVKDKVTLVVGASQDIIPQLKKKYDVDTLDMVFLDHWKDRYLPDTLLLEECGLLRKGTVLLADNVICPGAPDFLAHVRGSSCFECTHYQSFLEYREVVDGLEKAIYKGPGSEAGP
# [15] = biological target: Guanidinoacetate N-methyltransferase (Homo sapiens) (UniProt Q14353); assay: as above; settings: MTase-Glo luminescence, SAH detection, recombinant enzyme; activity change, negative = inhibition: at 57.3 µM (top of the series)
# [16] = biological target: Nicotinamide N-methyltransferase (Homo sapiens) (UniProt P40261); assay: as above; settings: MTase-Glo luminescence, SAH detection, recombinant enzyme; measured here: NNMT max response; stronger effect = lower value
# Sequence of Nicotinamide N-methyltransferase (Homo sapiens) (P40261 whole entry, looked up): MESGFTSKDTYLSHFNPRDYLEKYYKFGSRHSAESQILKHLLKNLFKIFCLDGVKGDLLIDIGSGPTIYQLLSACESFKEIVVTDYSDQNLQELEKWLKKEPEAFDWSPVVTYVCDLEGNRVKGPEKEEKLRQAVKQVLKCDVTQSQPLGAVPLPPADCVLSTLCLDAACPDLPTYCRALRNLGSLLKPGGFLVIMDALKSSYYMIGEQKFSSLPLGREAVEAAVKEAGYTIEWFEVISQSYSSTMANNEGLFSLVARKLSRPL
# [17] = biological target: Phenylethanolamine N-methyltransferase (Homo sapiens) (UniProt P11086); assay: as above; settings: MTase-Glo luminescence, SAH detection, recombinant enzyme; measured here: PNMT max response; stronger effect = lower value
# Sequence of Phenylethanolamine N-methyltransferase (Homo sapiens) (P11086 whole entry, looked up): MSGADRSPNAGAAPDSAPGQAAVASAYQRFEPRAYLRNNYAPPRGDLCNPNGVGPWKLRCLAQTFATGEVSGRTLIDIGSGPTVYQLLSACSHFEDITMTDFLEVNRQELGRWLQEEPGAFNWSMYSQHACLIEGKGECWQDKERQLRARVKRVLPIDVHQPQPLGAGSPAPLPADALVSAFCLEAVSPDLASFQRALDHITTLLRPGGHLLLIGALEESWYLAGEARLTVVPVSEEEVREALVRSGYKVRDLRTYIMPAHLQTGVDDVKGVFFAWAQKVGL
smiles,measurement,setting,value
CCC(=O)NC(c1cccs1)c1cc(Cl)c2cccnc2c1O (stereo not drawn),Potency,[1],inactive
same,Potency,[2],inactive
same,outcome,[3],inactive
same,outcome,[4],inactive
same,outcome,[5],inactive
same,outcome,[6],inactive
Cc1ccc(S(=O)(=O)Nc2cc(C(F)(F)F)ccc2C(=O)Nc2nc(-c3ccccc3)cs2)cc1,outcome,[7],inactive
same,Potency,[8],2.96 µM (active)
same,Potency,[1],inactive
same,Potency,[9],4.17 µM (active)
same,Potency,[10],4.17 µM (active)
same,Z-AUC,[11],0.58 (inactive)
same,Z-AUC,[11]; measured here: PEO1 parental Z-AUC,0.184
same,Z-AUC,[11]; measured here: PEO4 Z-AUC,-0.358
Nc1ccc(-c2ccnc(NCCCNC(=O)c3c(Cl)cccc3Cl)n2)cc1,Potency,[1],inactive
same,Potency,[12],inactive
Cc1ccc(NS(=O)(=O)c2cc3c(cc2N[C@H](C)CO)NC(=O)CC3)cc1C,Potency,[1],inactive
same,Potency,[12],inactive
CCC(=O)NC(c1cc(Cl)c2ccccc2c1O)C(C)C (stereo not drawn),Potency,[1],inactive
same,outcome,[3],inactive
same,outcome,[4],inactive
same,Potency,[13],inactive
same,outcome,[5],inactive
same,outcome,[6],inactive
Cc1ccc(NS(=O)(=O)c2ccc3c(c2)CCC(=O)N3)cc1C,Potency,[1],inactive
same,Potency,[12],inactive
CN(Cc1cccs1)c1ncnc2ccc(-c3ccc4c(c3)OCO4)cc12,Potency,[1],inactive
same,Potency,[9],20.6 µM (active)
same,activity,[14],-85.9%
same,Potency,[15],12.1 µM (active)
same,activity,[16],-70.6%
same,activity,[17],-84.2%
same,Potency,[12],inactive
